Laboratory results published in PubChem BioAssay.
Activity calls are given as the source filed them.

Assays:
[1] = tested on: Human papillomavirus type 1a protein E7 (residues 44-93); experiment: small molecules binding HPV E7 44-93 – biochemical, small-molecule microarray, residues 44-93, 635 nm fluorescence, primary screen (AID 1108); conditions: fluorescence 635 nm, higher = more signal;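 note: E7 fragment applied at 1 µg/mL in TBST for 1 h at 4 C; score combines spot fluorescence with its signal to noise ratio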
[2] = hepatitis C replication reporter changes, two-sided – Huh7 cells, luciferase reporter, HCV replication inhibitor project, primary screen (AID 1109); conditions: Huh7 HCV replicon luciferase reporter, 48 h; higher = more signal;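 note: huh7 hepatoma cells harbouring a luciferase neomycin HCV replicon reporter; luciferase luminescence as measure of HCV replicon replication; test concentration not given here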
[3] = target: Left-right determination factor 2 (Homo sapiens) (UniProt O00292); experiment: small molecules binding LEFTY2 protein – biochemical, small-molecule microarray, 635 nm fluorescence scan, primary screen (AID 1110); conditions: higher = more signal
[4] = target: Calmodulin-1 (Homo sapiens) (UniProt P0DP23); experiment: small molecules binding calmodulin-1 with EGTA – biochemical, small-molecule microarray, Cy5-labelled CALM1, profiling panel (AID 1111); conditions: Cy5-CALM1 binding fluorescence, higher = more signal;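 note: labelled calmodulin applied in Tris saline Tween buffer holding calcium plus EGTA and DTT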
[5] = target: Calmodulin-1 (Homo sapiens) (UniProt P0DP23); experiment: small molecules binding Ca-loaded calmodulin-1 – biochemical, small-molecule microarray, Cy5-labelled CALM1, plus calcium, artefact control for SMM control-protein annotation, profiling panel (AID 1112); conditions: Cy5-CALM1 binding fluorescence, higher = more signal;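 note: score merges spot fluorescence with signal to noise from triplicate slides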
[6] = probe aWnt5a binding to arrayed compounds – biochemical, biotinylated probe, 635/667 nm fluorescence, primary screen (AID 1113); conditions: small-molecule microarray, higher = more signal;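 note: score merges 667 nm fluorescence intensity with signal-to-noise per printed feature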
[7] = probe aShh binding to arrayed compounds – biochemical, biotinylated probe, 635/667 nm fluorescence, primary screen (AID 1114); conditions: small-molecule microarray, higher = more signal;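 note: probe is biotin-labelled aShh protein from a stem cell growth factor screen; measures binding of labelled protein to compounds printed on the slide; score merges feature fluorescence at 667 nm with signal-to-noise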
[8] = probe aNog binding to arrayed compounds – biochemical, biotinylated probe, 635/667 nm fluorescence, primary screen (AID 1115); conditions: small-molecule microarray, higher = more signal;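 note: probe is biotinylated aNog protein used at 0.15 µg/mL for 1 h at 4 C; z-score combines 667 nm fluorescence of each spot with its signal to noise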
[9] = target: Torsin-1A-interacting protein 1 (Homo sapiens) (UniProt Q5JTV8); experiment: compound microarray binding of lysate hLAP1 – cell lysate, small-molecule microarray, COS7 lysate, 635/667 nm fluorescence, primary screen (AID 1116); conditions: 635 nm fluorescence, higher = more signal
[10] = target: Alpha-bungarotoxin (Bungarus multicinctus) (UniProt P60615); experiment: compounds binding labelled alpha-BTX control protein – biochemical, small-molecule microarray, Alexa647 label, 635/667 nm fluorescence, artefact control for SMM control protein annotation, profiling panel (AID 1117); conditions: alpha-BTX-A647 binding fluorescence, higher = more signal
Albumin (Bos taurus) = Albumin (Bos taurus) (UniProt P02769); experiment: compounds binding labelled BSA control protein – biochemical, small-molecule microarray, Alexa647 label, 635/667 nm fluorescence, artefact control for SMM control protein annotation, profiling panel (AID 1118); conditions: BSA-A647 binding, fluorescence 635 nm, higher = more signal;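 note: score merges 667 nm emission intensity and signal-to-noise per printed compound spot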
[11] = probe aXIP binding to arrayed compounds – biochemical, NeuroSMM set, 635/667 nm fluorescence, primary screen (AID 1119); conditions: small-molecule microarray, higher = more signal, called active from +8 up or from −8 down;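 note: probe is the protein aXip251-270 applied at 1 µg/mL to compound-printed slides; binding of probe to printed compounds measured as 667 nm fluorescence plus signal to noise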
[12] = probe aNOTCH3 binding on compound microarray – biochemical, small-molecule microarray, 635/667 nm fluorescence, primary screen (AID 1120); conditions: higher = more signal;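 note: probe is a biotin-tagged antibody raised against NOTCH3 rather than NOTCH3 protein; score merges spot fluorescence near 667 nm with spot signal to noise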
[13] = probe aNOTCH2 binding on compound microarray – biochemical, small-molecule microarray, 635/667 nm fluorescence, primary screen (AID 1121); conditions: higher = more signal;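 note: score merges feature fluorescence read at 667 nm with its signal to noise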
[14] = target: Carbonic anhydrase 2 (Homo sapiens) (UniProt P00918); experiment: compounds binding carbonic anhydrase 2 – biochemical, small-molecule microarray, Alexa647-labelled CAII, profiling panel (AID 1122); conditions: CAII-A647 binding fluorescence, higher = more signal
[15] = COS7 lysate on small-molecule microarray, probe aHis, 635 nm (AID 1123); conditions: COS7 cell lysate, fluorescence, higher = more signal;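 note: z-score combines 667nm fluorescence intensity with signal-to-noise per printed compound spot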
[16] = probe aLAP1 signal on lysate-treated microarray – cell lysate, small-molecule microarray, COS7 lysate, primary screen (AID 1124); conditions: probe aLAP1, fluorescence, higher = more signal;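 note: lysate comes from COS7 cells expressing LAP1 and is applied at 0.3 µg/mL; score merges spot fluorescence near 667 nm with signal-to-noise over triplicate slides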
Sam68 (KHDRBS1) = experiment: compounds binding KHDRBS1 protein – biochemical, small-molecule microarray, 635 nm fluorescence, primary screen (AID 1125); conditions: higher = more signal;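 note: score merges 667 nm channel intensity with signal to noise over triplicate slides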
[17] = tested on: Chordin-like protein 2 (CHRDL2); experiment: compounds binding chordin-like 2 – biochemical, small-molecule microarray, 635 nm fluorescence, primary screen (AID 1126); conditions: fluorescence 635 nm, higher = more signal;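 note: printed compound slides probed with Chrdl2 protein at 4 µg/mL for 1 h at 4 C; score merges 667 nm emission intensity with signal to noise over three replicate slides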
[18] = target: Concanavalin-A (Canavalia ensiformis) (UniProt P02866); experiment: compounds binding concanavalin A lectin – biochemical, small-molecule microarray, Alexa647 label, 635 nm, artefact control for SMM control protein annotation, primary screen (AID 1127); conditions: ConA-A647 binding fluorescence, higher = more signal;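 note: z combines 667 nm emission intensity with signal-to-noise across three replicate slides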
Chain of Concanavalin-A (Canavalia ensiformis) (P02866 whole entry, looked up): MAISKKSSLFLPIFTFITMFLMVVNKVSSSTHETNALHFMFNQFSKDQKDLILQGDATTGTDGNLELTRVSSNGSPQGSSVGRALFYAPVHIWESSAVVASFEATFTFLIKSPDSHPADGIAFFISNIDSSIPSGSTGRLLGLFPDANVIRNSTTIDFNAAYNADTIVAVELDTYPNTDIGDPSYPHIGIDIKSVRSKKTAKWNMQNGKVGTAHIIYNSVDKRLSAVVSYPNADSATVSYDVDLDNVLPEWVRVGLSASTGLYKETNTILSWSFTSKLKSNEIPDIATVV

Chain of Left-right determination factor 2 (Homo sapiens) (O00292 whole entry, looked up): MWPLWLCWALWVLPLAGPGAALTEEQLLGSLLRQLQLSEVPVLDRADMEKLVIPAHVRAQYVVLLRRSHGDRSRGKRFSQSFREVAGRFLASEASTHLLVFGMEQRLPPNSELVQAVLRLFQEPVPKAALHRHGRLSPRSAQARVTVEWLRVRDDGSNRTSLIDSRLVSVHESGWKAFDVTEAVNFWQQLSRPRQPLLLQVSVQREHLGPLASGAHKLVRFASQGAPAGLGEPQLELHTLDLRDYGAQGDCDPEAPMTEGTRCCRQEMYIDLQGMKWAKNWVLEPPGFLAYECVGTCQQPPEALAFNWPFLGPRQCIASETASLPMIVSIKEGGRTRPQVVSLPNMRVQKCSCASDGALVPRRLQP
Chain of Albumin (Bos taurus) (P02769 whole entry, looked up): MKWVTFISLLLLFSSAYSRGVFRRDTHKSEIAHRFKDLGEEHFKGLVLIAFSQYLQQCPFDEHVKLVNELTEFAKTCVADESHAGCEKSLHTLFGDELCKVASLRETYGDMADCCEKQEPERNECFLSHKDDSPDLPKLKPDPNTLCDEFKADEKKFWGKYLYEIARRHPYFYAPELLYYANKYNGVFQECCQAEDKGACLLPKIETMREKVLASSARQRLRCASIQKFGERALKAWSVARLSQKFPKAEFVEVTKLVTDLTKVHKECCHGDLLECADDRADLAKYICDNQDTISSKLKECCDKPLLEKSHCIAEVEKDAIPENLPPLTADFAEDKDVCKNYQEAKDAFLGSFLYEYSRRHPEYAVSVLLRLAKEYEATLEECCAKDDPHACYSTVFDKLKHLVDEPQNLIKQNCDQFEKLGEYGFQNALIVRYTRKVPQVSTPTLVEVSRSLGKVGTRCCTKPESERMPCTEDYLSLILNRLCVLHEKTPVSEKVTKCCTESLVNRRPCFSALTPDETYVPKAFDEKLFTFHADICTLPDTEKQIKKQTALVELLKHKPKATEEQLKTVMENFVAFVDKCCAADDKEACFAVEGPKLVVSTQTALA
Chain of Alpha-bungarotoxin (Bungarus multicinctus) (P60615 whole entry, looked up): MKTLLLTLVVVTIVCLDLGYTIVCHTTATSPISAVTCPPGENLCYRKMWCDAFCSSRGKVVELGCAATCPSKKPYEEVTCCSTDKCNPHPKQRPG
Chain of Torsin-1A-interacting protein 1 (Homo sapiens) (Q5JTV8 whole entry, looked up): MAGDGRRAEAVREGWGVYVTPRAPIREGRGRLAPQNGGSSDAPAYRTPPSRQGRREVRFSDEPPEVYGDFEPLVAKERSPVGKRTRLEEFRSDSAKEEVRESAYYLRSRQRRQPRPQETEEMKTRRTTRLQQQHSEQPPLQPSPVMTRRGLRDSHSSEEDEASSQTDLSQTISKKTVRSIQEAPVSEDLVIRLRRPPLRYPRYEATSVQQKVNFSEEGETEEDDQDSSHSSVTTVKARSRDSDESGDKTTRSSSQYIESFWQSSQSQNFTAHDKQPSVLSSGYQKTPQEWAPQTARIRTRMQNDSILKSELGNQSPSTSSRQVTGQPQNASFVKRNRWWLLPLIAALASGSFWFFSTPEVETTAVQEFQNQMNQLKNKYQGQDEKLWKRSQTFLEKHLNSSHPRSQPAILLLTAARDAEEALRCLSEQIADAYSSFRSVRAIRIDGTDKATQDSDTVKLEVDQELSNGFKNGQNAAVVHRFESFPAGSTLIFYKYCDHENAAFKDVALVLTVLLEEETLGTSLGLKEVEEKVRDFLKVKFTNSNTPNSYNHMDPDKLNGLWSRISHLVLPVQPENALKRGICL

Compound	composite z-score [1]	z-score [2]	composite z-score [3]	composite z-score [4]	composite z-score [5]	composite z-score [6]	composite z-score [7]	composite z-score [8]	composite z-score [9]	composite z-score [10]	composite z-score (Albumin (Bos taurus))	composite Z-score [11]	composite z-score [12]	composite z-score [13]	composite z-score [14]	composite z-score [15]	composite z-score [16]	composite z-score (Sam68 (KHDRBS1))	composite z-score [17]	composite z-score [18]
COCCOC(=O)N1C(=O)[C@@]2(c3cc(C#CCC(C(=O)OC)C(=O)OC)ccc31)[C@H](C(N)=O)[C@H]1C(=O)O[C@H](c3ccccc3)[C@H](c3ccccc3)N1[C@@H]2c1ccccc1OCCO	1.31	-3.36	0.584	1.44	0.308	0.0297	-0.182	-0.263	0.146	0.899	0.653	-0.145 (inactive)	-0.0565	0.201	0.593	0.882	-0.155	1.32	1.1	1.15
CCOC(=O)C[C@H]1[C@H](OC(=O)c2ccc(-c3ccccc3)cc2)[C@@H](NC(=O)C2CCCCC2)c2cc(OCCCO)ccc2N1C(=O)Cc1ccc(OC)cc1	0.612	-1.57	0.4	1.07	0.881	-0.0523	-0.571	-0.638	0.527	0.333	0.561	0.204 (inactive)	-0.0362	-0.182	-0.0434	0.405	0.652	0.496	0.0463	-0.361
CCOC(=O)C1=CCC(c2ccncc2)N(S(=O)(=O)c2ccc(C)cc2)C1 (stereo not given)	1.47	-2.8	0.502	1.61	0.276	-0.0125	-0.154	-0.389	2.15	0.842	0.924	0.525 (inactive)	0.191	-0.0621	0.702	2.6	1.05	1.3	0.192	0.786
C=CCNC(=O)[C@@H]1[C@H]2C(=O)O[C@H](c3ccccc3)[C@H](c3ccccc3)N2[C@H](c2ccc(OCCO)cc2)[C@@]12C(=O)Nc1ccc(C#CC3=CCCCC3)cc12	0.0834	-2.53	0.413	1.62	0.107	-0.012	0.103	0.843	0.803	2.23	0.806	0.653 (inactive)	0.0493	-0.145	0.512	1.33	0.402	1.3	0.0821	1.14
C=CCOC(=O)[C@@H]1[C@H]2C(=O)O[C@H](c3ccccc3)[C@H](c3ccccc3)N2[C@H](c2ccc(OCCOC(=O)[C@H]3C[C@H]4C(=O)N[C@@H](CCCCN(C)C)C(=O)N4[C@H]3c3cccc(OCCO)c3)cc2)[C@@]12C(=O)Nc1ccccc12	0.313	-0.772	-1.19	0.12	0.177	-0.033	0.584	0.511	0.518	0.175	0.172	0.597 (inactive)	-0.2	0.0018	0.656	0.668	0.781	0.846	0.0523	0.682
[N-]=[N+]=NCc1ccccc1[C@H]1OC(c2ccc(OCCCO)cc2)=N[C@@]1(Cc1ccccc1N=[N+]=[N-])C(=O)N1CCOCC1	1.39	-2.2	-0.267	1.86	0.642	0.0115	0.539	1.44	0.506	1.4	0.939	0.594 (inactive)	0.0159	-0.0895	0.676	2.57	-0.14	1.3	-0.596	1.14
COC(=O)C(CC#Cc1ccc2c(c1)[C@]1(C(=O)N2)[C@H](c2ccccc2OCCO)N2[C@H](c3ccccc3)[C@H](c3ccccc3)OC(=O)[C@H]2[C@@H]1C(=O)N1CCN(c2ncccn2)CC1)C(=O)OC	1.37	-2.63	0.595	0.999	-0.154	-0.152	0.178	-0.158	0.664	0.876	0.706	0.156 (inactive)	0.0052	-0.132	0.23	1.18	0.309	1.31	1.1	1.11
COCCCNC(=O)[C@@]1(CCC(=O)OC(C)(C)C)N=C(c2ccc(OCCCO)cc2)O[C@H]1c1ccccc1	1.37	-0.618	-0.926	1.1	0.783	-0.0566	0.123	1.83	1.49	1.32	0.838	0.0999 (inactive)	0.141	-0.0237	0.696	2.94	0.584	0.748	-0.864	0.525
C[N+](C)(C)CCCC[C@@H]1NC(=O)[C@H]2C[C@@H](C(=O)O)[C@@H](c3ccc(O)cc3)N2C1=O	0.315	3.08	0.436	-0.171	0.11	-0.147	-0.375	-0.14	1.74	0.343	-0.804	-0.55 (inactive)	-0.165	-0.104	0.704	1.4	0.606	0.744	0.616	0.905
